Consider 14 compounds from PubChem BioAssay.

Usually inhibition stands for the change of the read-out against control, counted positive when it falls.

A short description of assay [1]: inhibitors of TNFa-induced NFkB p65 translocation, primary screen, imaging, HUVEC, MLSMR starter and 10KST1 sets (AID 438;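 active means inhibition above 20% together with a positive visual image hit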;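 further: compound added about 3h40 before a 20 min TNFalpha stimulation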;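 on inhibition: signal is the nuclear over cytoplasmic p65 intensity ratio per well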). The following applies: HUVEC TNFa-induced p65 nuclear translocation; cell count: measured here: nuclei count (cytotoxicity indicator), at 2.08 µM; inhibition: at 2 µM, stronger effect = higher value, 0% TNFa-plus-vehicle, 100% no-TNFa wells.
Assay [2] is described as follows: inhibitors of mutant huntingtin aggregation, primary screen, imaging, exon1htt(103Q)mCFP cells, high-content imaging (AID 483;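 active means visual image review flags a hit and inhibition of aggregation exceeds 20%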;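 further: compound exposure lasted 3 days before fixation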;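 on nuclei count: percent of the per-plate median nuclei count of sample wells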). Conditions: exon1htt(103Q)mCFP cell line, aggregate imaging, at 2 µM; inhibition of aggregation: stronger effect = higher value; nuclei count: measured here: cell count, toxicity.
Assay [3] is described as follows: inhibitors of E-selectin induction by TNFa, primary screen, imaging, HUVEC, immunofluorescence, MLSMR starter and 10KST1 sets (AID 487;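 active means visually confirmed hit in the image check and inhibition above 20%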;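 on inhibition: signal is fraction of cell area covered by stained E-selectin grains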;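 on nuclei count: 100% = median nuclei count of all wells on the same plate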). Conditions: HUVEC TNFalpha-induced E-selectin immunofluorescence imaging, at 2 µM; inhibition: stronger effect = higher value; nuclei count: measured here: cell number, toxicity.
Assay [4] concerns the target Voltage-gated potassium channel subunit beta-2 (Rattus norvegicus) (UniProt P62483). In words: KvBeta enzyme negative modulators, primary screen, biochemical, NADPH fluorescence (AID 622;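 active means fluorescence slope higher than the sample average by over 3 SD, cut at about -0.22 in these data, passing the limit was not always enough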;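 further: slope of raw intensity against log time taken from 70 to 1610 s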). The following applies: recombinant KvBeta, 4-cyanobenzaldehyde reduction, at 10 µM, stronger effect = higher value.
The target is the same in assay [5]. In words: KvBeta positive modulators, primary screen, biochemical, NADPH fluorescence (AID 623;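 active means NADPH fluorescence slope more negative than the mean of all samples by about 3 SD, 99.7% confidence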;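 further: fluorescence intensity change per second fitted from 20 to 320 s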). Conditions: Recombinant KvBeta, NADPH fluorescence decrease slope, 10 min; at 10 µM; stronger effect = lower value.
The target of assay [6] is Alpha-2C adrenergic receptor (Homo sapiens) (UniProt P18825). In words: modulators of alpha2C/GIRK thallium flux, primary screen, cell-based, HEK293 alpha2C/GIRK1/2 (AID 624;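 active means fluorescence slope after compound addition differing from the mean of all screened samples at 99.7% confidence, in either direction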;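 further: slope of fluorescence ratio to pre-addition baseline per second over 15 to 24 s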). Conditions: thallium flux BTC fluorescence, at 10 µM, actives lie on both sides.
Assay [7] is described as follows: inhibitors of Sendai virus-induced IRF3 signaling, primary screen, TLR/RLR signaling modifier project, cell-based, Sendai virus stimulus, luciferase, 10K MLSCN set (AID 602276;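 active means inhibition at or above 50% at 10 µM; inactive means inhibition below 50%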;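 further: firefly luciferase from ISG56 promoter only with Renilla not read in this screen; 0% = Sendai virus plus DMSO and 100% = medium plus DMSO without virus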). Conditions: HEK293 RL24 IRF3 luciferase reporter, at 10 µM, stronger effect = higher value. In general terms: In a reporter assay the amount or activity of a reporter protein is the signal.
Assay [8] in a line: inhibitors of poly I:C-induced TLR3 signaling, primary screen, cell-based, poly I:C stimulus, luciferase, 10K MLSCN set (AID 602277). Conditions: HEK293-TLR3 RL24 IRF3 luciferase reporter, at 10 µM, stronger effect = higher value.

Active and inactive are the calls of the source.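 How the source made its calls, unless noted: active means inhibition of the reporter signal at or above 50%; inactive means inhibition below 50%.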

Sequence of Voltage-gated potassium channel subunit beta-2 (Rattus norvegicus) (P62483 whole entry, looked up): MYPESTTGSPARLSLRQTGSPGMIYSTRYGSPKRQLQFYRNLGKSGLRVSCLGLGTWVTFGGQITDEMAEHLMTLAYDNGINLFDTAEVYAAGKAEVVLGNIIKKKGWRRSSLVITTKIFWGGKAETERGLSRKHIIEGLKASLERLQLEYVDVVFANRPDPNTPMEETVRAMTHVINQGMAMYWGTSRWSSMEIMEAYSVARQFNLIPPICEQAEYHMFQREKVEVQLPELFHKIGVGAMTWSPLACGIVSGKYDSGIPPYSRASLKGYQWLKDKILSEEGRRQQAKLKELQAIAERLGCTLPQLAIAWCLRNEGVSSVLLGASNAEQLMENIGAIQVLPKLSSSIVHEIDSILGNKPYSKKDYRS
Sequence of Alpha-2C adrenergic receptor (Homo sapiens) (P18825 whole entry, looked up): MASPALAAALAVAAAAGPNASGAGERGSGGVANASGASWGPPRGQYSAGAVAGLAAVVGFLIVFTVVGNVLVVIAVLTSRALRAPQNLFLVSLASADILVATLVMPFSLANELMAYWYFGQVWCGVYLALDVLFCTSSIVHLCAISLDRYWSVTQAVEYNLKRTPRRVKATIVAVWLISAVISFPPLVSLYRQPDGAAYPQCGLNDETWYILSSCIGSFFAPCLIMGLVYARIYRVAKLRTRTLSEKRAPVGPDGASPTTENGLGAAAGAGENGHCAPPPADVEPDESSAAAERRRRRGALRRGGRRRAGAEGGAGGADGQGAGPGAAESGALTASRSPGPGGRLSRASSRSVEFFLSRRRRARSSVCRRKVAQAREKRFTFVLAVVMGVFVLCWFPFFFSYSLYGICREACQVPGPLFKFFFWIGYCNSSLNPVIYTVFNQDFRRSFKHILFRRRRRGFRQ

With `CCCC1CCC(C(=O)Nn2cnc3ccccc3c2=O)CC1` (centres undefined), the cell count in assay [1] came to 271. Besides, the inhibition is 3.9% (inactive) in assay [1], 33.8% (inactive) in assay [3], 6.74% (inactive) in assay [7] and 21.4% (inactive) in assay [8]. The inhibition of aggregation in assay [2] was 17.1% (inactive). Besides, the results for the nuclei count in assay [2] and in assay [3] were 86.9% and 77.6%, respectively. In addition, the fluorescence slope in assay [4] was -0.478 (inactive). Besides, in assay [5], the NADPH fluorescence slope is 2.4e-05 (inactive). Moreover, the slope in assay [6] is 0.00566 (inactive).

In the case of `CCOc1ccc2nc(N3CCC(C(=O)N4CCN(C5CCCCC5)CC4)CC3)sc2c1`, in assay [1], the cell count is 594. Besides, the inhibition in assay [1] was -0.8% (inactive); in assay [3] it was -54% (inactive); in assay [7] it was -54.1% (inactive); in assay [8], -73.6% (inactive). In assay [2], the inhibition of aggregation was -15.4% (inactive). In addition, the nuclei count in assay [2] stood at 103%; in assay [3], 107%. In addition, in assay [4], the fluorescence slope was -0.553 (inactive). The NADPH fluorescence slope in assay [5] was 6.2e-06 (inactive). Further, in assay [6], the slope is 0.00601 (inactive).

With `CC1CCN(c2oc(-c3cccc4ccccc34)nc2C#N)CC1`, the cell count in assay [1] came to 610. Moreover, the inhibition in assay [1] was -8.2% (inactive); in assay [3], -112% (inactive); in assay [7], -40.5% (inactive); in assay [8], -95.3% (inactive). In addition, the inhibition of aggregation in assay [2] was 1.2% (inactive). For the same compound, the nuclei count was 102% in assay [2] and 101% in assay [3]. Further, the fluorescence slope in assay [4] was -0.0453 (active). Also, in assay [5], the NADPH fluorescence slope was -6.6e-07 (inactive). In addition, in assay [6], the slope is 0.00364 (inactive).

In the case of `O=C(NCc1ccc2c(c1)OCO2)C1CCCN(S(=O)(=O)c2cccc3cccnc23)C1` (centres undefined), the cell count in assay [1] was determined as 741. Also, the inhibition was -8% (inactive) in assay [1], -40.6% (inactive) in assay [3], 15.2% (inactive) in assay [7] and 40.4% (inactive) in assay [8]. The inhibition of aggregation in assay [2] is 20.4% (inactive). Further, the values for the nuclei count in assay [2] and in assay [3] were 125% and 104%, respectively. Also, the fluorescence slope in assay [4] is -0.527 (inactive). Also, the NADPH fluorescence slope in assay [5] is -6.1e-05 (inactive). Further, the slope in assay [6] was 0.00698 (inactive).

On to `Cc1ccc(-c2nc(N)n(C(=O)c3cccnc3)n2)cc1`, for which the cell count in assay [1] was 359. For the same compound, the inhibition in assay [1] is 5.5% (inactive); in assay [3] it was -110% (inactive); in assay [7] it was 0.795% (inactive); in assay [8], 22.5% (inactive). For the same compound, the inhibition of aggregation in assay [2] was -19.9% (inactive). Besides, the nuclei count worked out at 113% in assay [2] and 109% in assay [3]. Further, the fluorescence slope in assay [4] was -0.339 (inactive). Also, the NADPH fluorescence slope in assay [5] was -5.3e-06 (inactive). For the same compound, in assay [6], the slope is 0.00801 (inactive).

With `CCn1c(SCC(=O)Nc2ccc3c(c2)OCO3)nc2c(c1=O)SC(C)C2` (centres undefined), the cell count in assay [1] worked out at 496. In addition, the inhibition in assay [1] was 9.6% (inactive); in assay [3], 15.4% (inactive); in assay [7], -0.539% (inactive); in assay [8] it was 16.9% (inactive). Besides, in assay [2], the inhibition of aggregation was 4% (inactive). Also, the values for the nuclei count in assay [2] and in assay [3] were 111% and 95.3%, respectively. Besides, in assay [4], the fluorescence slope was -0.561 (inactive). For the same compound, the NADPH fluorescence slope in assay [5] was -5e-05 (inactive). Besides, the slope in assay [6] was 0.00661 (inactive).

With `COc1cc(NC(=O)CC(C)C)ccc1NC(=O)c1ccco1`, in assay [1], the cell count was 612. Further, the inhibition was -6% (inactive) in assay [1], 44.4% (inactive) in assay [3], -64.3% (inactive) in assay [7] and -135% (inactive) in assay [8]. The inhibition of aggregation in assay [2] is 10.4% (inactive). Further, the results for the nuclei count in assay [2] and in assay [3] were 93.3% and 47.6%, respectively. Moreover, the fluorescence slope in assay [4] is -0.605 (inactive). Further, the NADPH fluorescence slope in assay [5] was 1e-05 (inactive). In addition, the slope in assay [6] was 0.00539 (inactive).

With `COC(=O)CCC(=O)Nc1ccc(OC)cc1`, the cell count in assay [1] was found to be 418. Also, the inhibition in assay [1] was 0% (inactive); in assay [3] it was 31.8% (inactive); in assay [7], 8.73% (inactive); in assay [8], 19.4% (inactive). In assay [2], the inhibition of aggregation was -15.3% (inactive). Also, the nuclei count in assay [2] worked out at 108%; in assay [3], 101%. Besides, the fluorescence slope in assay [4] is -0.51 (inactive). Further, the NADPH fluorescence slope in assay [5] is -5.9e-05 (inactive). In assay [6], the slope was 0.00654 (inactive).

For the compound `Cc1ccnc(N2CCN(C(=O)CSc3nc4ccccc4nc3N3CCCCC3)CC2)c1`, in assay [1], the cell count was found to be 451. In addition, the inhibition in assay [1] is -9.8% (inactive); in assay [3] it was -13.7% (inactive); in assay [7] it was 9.18% (inactive); in assay [8], 4.58% (inactive). The inhibition of aggregation in assay [2] was -14.3% (inactive). The values for the nuclei count in assay [2] and in assay [3] were 113% and 100%, respectively. For the same compound, in assay [4], the fluorescence slope was -0.333 (inactive). Further, the NADPH fluorescence slope in assay [5] is 9.1e-07 (inactive). Also, the slope in assay [6] was 0.00385 (inactive).

Take `Cc1cc(C)c2nc(C(F)(F)F)nc(NCCCN3CCCC3=O)c2c1`: in assay [1], the cell count worked out at 277. The inhibition in assay [1] was 5% (inactive); in assay [3], -230% (inactive); in assay [7], 16.5% (inactive); in assay [8] it was 18.3% (inactive). The inhibition of aggregation in assay [2] was 21.4% (inactive). Besides, the nuclei count came to 80.7% in assay [2] and 97.5% in assay [3]. Also, in assay [4], the fluorescence slope was -0.484 (inactive). In addition, the NADPH fluorescence slope in assay [5] is -2.3e-05 (inactive). For the same compound, the slope in assay [6] is 0.00428 (inactive).

For `COc1cc2c(C#N)c(N3CCN(c4ccccc4OC)CC3)nc(N)c2c(N)n1`, in assay [1], the cell count was 660. For the same compound, the inhibition is 0.7% (inactive) in assay [1], -76.6% (inactive) in assay [3], -0.302% (inactive) in assay [7] and -36.5% (inactive) in assay [8]. Also, the inhibition of aggregation in assay [2] is -14.7% (inactive). Also, the nuclei count in assay [2] is 99.8%; in assay [3], 109%. Besides, the fluorescence slope in assay [4] was -0.178 (inactive). Moreover, in assay [5], the NADPH fluorescence slope is 1.8e-06 (inactive). The slope in assay [6] is 0.00562 (inactive).

Consider `COC(=O)CN1C(=O)C(O)(CC(=O)c2ccc(C)cc2)c2cc(Br)ccc21` (centres undefined), for which, in assay [1], the cell count was 612. Also, the inhibition in assay [1] was 2.9% (inactive); in assay [3], -49.2% (inactive); in assay [7], 4.14% (inactive); in assay [8], -1.15% (inactive). Also, in assay [2], the inhibition of aggregation is -6% (inactive). Moreover, the nuclei count in assay [2] amounted to 94.5%; in assay [3] it was 113%. The fluorescence slope in assay [4] is -0.436 (inactive). Besides, the NADPH fluorescence slope in assay [5] was -4.5e-05 (inactive). The slope in assay [6] is 0.00497 (inactive).

Regarding `O=C(CC(Cc1ccccc1)C(=O)O)NCCc1ccc2c(c1)OCO2` (centres undefined), the cell count in assay [1] was determined as 775. The inhibition in assay [1] is -6.3% (inactive); in assay [3], -161% (inactive); in assay [7], -2.67% (inactive); in assay [8] it was 23.4% (inactive). Further, the inhibition of aggregation in assay [2] was -0.6% (inactive). In addition, the nuclei count in assay [2] came to 107%; in assay [3] it was 145%. In assay [4], the fluorescence slope was -0.424 (inactive). For the same compound, the NADPH fluorescence slope in assay [5] was -3.2e-05 (inactive). For the same compound, the slope in assay [6] was 0.00395 (inactive).

Take `Cc1cc(S(=O)(=O)N(Cc2ccccc2)Cc2ccc(N(C)C)cc2)ccc1-n1cnnn1`: in assay [1], the cell count was found to be 793. Further, the inhibition in assay [1] was 3.3% (inactive); in assay [3] it was -58.8% (inactive); in assay [7], 15.7% (inactive); in assay [8], 36.4% (inactive). For the same compound, the inhibition of aggregation in assay [2] was -7.8% (inactive). Also, the nuclei count in assay [2] turned out to be 94.8%; in assay [3], 130%. Moreover, the fluorescence slope in assay [4] was -0.293 (inactive). Moreover, the NADPH fluorescence slope in assay [5] was -5.5e-05 (inactive). Also, the slope in assay [6] was 0.00447 (inactive).
